Here are results for 91 compounds from PubChem BioAssay AID504660 (National Center for Advancing Translational Sciences (NCATS), 2011).

Several values for one entry are separate records, joined by “and”; a condition that tells them apart may be missing. Equal values may be shown once. In all, about 360,000 compounds went through this assay and about 3,700 (1%) were called active. The full list was thinned out, with actives kept by preference. A number with no mark means an inactive call. Rule as the data show it: active = activation above about 30%; inactive = the rest.

Chain of D(1A) dopamine receptor (Homo sapiens) (P21728 whole entry, looked up): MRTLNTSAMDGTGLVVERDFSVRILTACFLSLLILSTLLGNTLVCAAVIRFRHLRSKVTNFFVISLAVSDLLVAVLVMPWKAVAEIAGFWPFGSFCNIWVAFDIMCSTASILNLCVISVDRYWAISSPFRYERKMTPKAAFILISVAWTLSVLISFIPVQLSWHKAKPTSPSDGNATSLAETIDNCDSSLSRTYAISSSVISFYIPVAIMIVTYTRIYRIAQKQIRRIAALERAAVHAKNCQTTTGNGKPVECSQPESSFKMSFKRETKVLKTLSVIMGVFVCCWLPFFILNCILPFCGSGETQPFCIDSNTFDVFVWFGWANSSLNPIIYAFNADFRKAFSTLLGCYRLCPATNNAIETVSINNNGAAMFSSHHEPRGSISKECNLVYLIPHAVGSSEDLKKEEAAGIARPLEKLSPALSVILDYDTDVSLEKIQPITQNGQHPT

The assay addresses D(1A) dopamine receptor (Homo sapiens) (UniProt P21728). The assay is described as follows: Allosteric Agonists of the Human D1 Dopamine Receptor: qHTS. Also: 0% is about no effect. The following applies: HEK293 T-REx D1 cells, calcium flux, agonist mode; at 2 µM; hits give high values. The gist of the method:
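Tetracycline-induced HEK293 TREx D1 cells, force-coupled to calcium signalling, were dye-loaded with a no-wash calcium kit. Compound was pin-added after a 10 s baseline. Fluorescence was read kinetically at 1 cycle/s for 180 s, with calcium rises flagged as agonism.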
In general terms: qHTS replaces the single test concentration by a dilution series.
For the compound `CCOc1ccc(-c2nonc2NC(=O)c2oc3ccc(CC)cc3c2C)cc1`, the activation was 5.77%.

In the case of `COc1cc(NC(=O)c2cc3ccc4cccnc4c3[nH]2)cc(OC)c1OC`, the activation is -0.0279%.

On to `CC1(C(=O)NCCc2c[nH]c3ccccc23)C=CC2(CCCCC2)N1C(=O)c1ccccc1` (stereo unspecified), for which the activation was -1.33%.

On to `COc1ccc(C(=O)CSc2c(C(C)C)cnc3c2c(=O)n(C)c(=O)n3C)cc1`, for which the activation was 2.45%.

As to `COc1ccc(-c2onc3ccc(C(C)=O)cc23)cc1`, the activation was 68% (active).

Consider `CCOc1ccc(CN2CCCN(C)CC2)cc1`, for which the activation is 1.05%.

Regarding `CCCN1CCN(CCCNC(=O)c2ccc3nc(Cc4ccccc4)oc3c2)CC1`, the activation is 4.88%.

As to `COc1cccc(CNC(=O)CCc2nc(-c3ccc(C)cc3)no2)c1`, the activation was 3.85%.

Take `Cc1ccc(NC(=O)C2CCCN2S(=O)(=O)c2cccc3cccnc23)c(C)c1` (stereo unspecified): the activation is -0.331% and 2.62%.

In the case of `CCn1c(=O)cc(OCC(=O)Nc2cc(Cl)c(OC)cc2OC)c2ccccc21`, the activation was 0.964%.

For `CCc1nc2cccnc2n1-c1ccc(CC(=O)Nc2c(C)cccc2C)cc1`, the activation is 1.78%.

Regarding `COc1ccccc1Nc1cc(C(=O)NCCCN(C)C2CCCCC2)c2ccccc2n1`, the activation was 183% (active).

`CCOc1ccc(S(=O)(=O)Nc2cccc(C(=O)NCC3(N4CCCCC4)CCCCC3)c2)cc1`: the activation was 5.67%.

Regarding `C=CCn1c(=N)n(CC(O)COc2ccc(OC)cc2)c2ccccc21` (stereo unspecified), the activation was 40.4% (active).

In the case of `Cc1cccc(NC(=S)NCCc2ccc(F)cc2)c1C`, the activation is 0.43%.

For `O=C(COC(=O)c1c2c(nc3ccccc13)CCCC2)c1ccc(Br)s1`, the activation was 8.91%.

In the case of `Cc1noc(/C=C/N(C)C)c1S(=O)(=O)N1CCCC(C(=O)Nc2cccc(F)c2)C1` (stereo unspecified), the activation was 5.84%.

Turning to `COc1cccc(CNCCc2c[nH]c3ccccc23)c1OCc1ccccc1F`, the activation was 18.2%.

As for `C/C(=C/c1ccccc1)C(=O)N1CCN(c2ccccc2)CC1`, the activation is 0.356%.

Take `CCCCN(CC)C(=O)c1c[nH]c2ccc(S(=O)(=O)Nc3cccc(OC)c3)cc2c1=O`: the activation is 1.98%.

For `CCN(CC)c1ccc2cc(C(N)=O)/c(=N\NC(=O)c3ccncc3)oc2c1`, the activation was 68.8% (active).

Regarding `CCNC(=O)CC1C(=O)N(c2ccc(F)cc2)C(=O)N1Cc1ccc(C)cc1` (stereo unspecified), the activation was -1.09%.

Turning to `CC1CN(C(=S)Nc2ccc(Br)cc2Cl)CC(C)O1` (stereo unspecified), the activation was -0.955%.

As to `CCOC(=O)C1CCN(c2ncnc3c2c(-c2ccccc2)cn3-c2cccc(C)c2)CC1`, the activation is -1.59%.

In the case of `CCC(=O)N1c2ccccc2CC1C(=O)N1CCN(c2cccc(OC)c2)CC1` (stereo unspecified), the activation was -0.217%.

For `Cc1nc(SCCOc2ccc(Cl)cc2)[nH]c(=O)c1Cc1ccccc1`, the activation is -1.18%.

Turning to `COc1cc(C(=S)NCc2ccccc2)cc(Br)c1O`, the activation is 1.7%.

Regarding `CC(C)(c1ccccc1)c1ccc(OCCN)cc1`, the activation was 63.3% (active).

As to `COc1cccc(C(=O)c2sc3nc(-c4ccccc4)cc(C(F)(F)F)c3c2N)c1`, the activation is 171% (active).

As to `CCOc1ccc(N(CC)S(=O)(=O)N2CCCC(C(=O)NCc3ccc(SC)cc3)C2)cc1` (stereo unspecified), the activation was 15.3%.

For the compound `Cc1ccc(-c2nn(CCC(=O)Nc3ccc(Cl)c(Cl)c3)c(=O)c3ccccc23)cc1`, the activation is 0.86%.

For `CCN(CC)c1ccc(NC(=O)Cn2nc3c(cc2=O)CCCC3)c(C)c1`, the activation is -0.284%.

In the case of `CC(NC(=S)Nc1ccc(OC(F)F)cc1)c1ccc(F)cc1` (stereo unspecified), the activation is 41.7% (active).

`CCN(Cc1ccccc1)Cc1c(O)ccc2c(=O)c(-c3ccc(Cl)cc3Cl)coc12`: the activation was -1.31%.

As for `Cc1onc(-c2ccccc2)c1C(=O)NNC(=S)NC(=O)c1ccc(F)cc1`, the activation was 61.1% (active).

For the compound `Cc1ccc2nsnc2c1NC(=O)c1ccccc1[N+](=O)[O-]`, the activation is 6.33%.

`CCc1ccc(/C=N/NC(=O)c2nnn(-c3nonc3N)c2CN2CCc3ccccc32)cc1`: the activation is -0.149%.

For the compound `CC(NC(=O)Cn1cc(C(F)(F)F)cc(Cl)c1=O)c1ccccc1` (stereo unspecified), the activation was -0.532%.

Take `COc1cc(NC(=O)Cn2c(=O)n(Cc3ccco3)c(=O)c3oc4ccccc4c32)cc(OC)c1`: the activation was -0.131%.

Take `CCOC(=O)c1cc2ccccc2nc1C`: the activation is 31.8% (active).

In the case of `Cn1c(COc2ccccc2C(C)(C)C)nc2ccccc21`, the activation is 19.9%.

Turning to `CCOc1ccccc1NC(=O)C1CCCN(S(=O)(=O)c2cn(C)cn2)C1` (stereo unspecified), the activation was -2.08%.

As for `COc1cccc(-c2ccc3c(c2)S(=O)(=O)c2cccc(C(=O)O)c2C3=O)c1OC`, the activation is 0.629%.

`Cc1c(NC(=O)c2cc(-c3ccc(Cl)s3)nc3ccccc23)c(=O)n(-c2ccccc2)n1C`: the activation was 0.635%.

Regarding `O=C(c1cc(COc2ccc(F)cc2F)on1)N1CCOCC1`, the activation is 2.85%.

For `CCOc1ccc(/C=C(\C#N)c2nc3ccccc3c(=O)[nH]2)cc1OC`, the activation was 3.27%.

Regarding `COC(=O)c1cc(S(=O)(=O)NC2CCN(Cc3ccccc3)CC2)cn1C`, the activation is 6.94%.

As for `Cc1cc(C(=O)Nc2cccc(C(F)(F)F)c2)c2c(C)nn(-c3cccc(F)c3)c2n1`, the activation is 19.5%.

With `CN(C)CCCNC(=S)N1CCC(c2nc3ccccc3[nH]2)CC1`, the activation was -0.699%.

As for `Cc1c(C(=O)NCc2ccccc2Br)oc2ccc3c(c12)C(=O)CC(C)(C)O3`, the activation was 5.52%.

In the case of `CN(C(=O)CN(CCO)CC(=O)N(C)C(C)(C)Cc1ccccc1)C(C)(C)Cc1ccccc1`, the activation is 40.5% (active).

With `CCOC(=O)c1cc2c(=O)n3ccccc3nc2n(CC2CCCO2)c1=NC(=O)c1ccc(C(C)(C)C)cc1` (stereo unspecified), the activation was 2.73%.

As to `CSCCC(NC(=O)COc1ccccc1)C(=O)OCCOc1ccc(F)cc1` (stereo unspecified), the activation was 2.91%.

As for `N#Cc1nc(Nc2cc(F)cc(Cl)c2)nc(NC2CCCC2)n1`, the activation is 11.1%.

`CC(=N\NC(=O)c1cc(Br)ccc1O)/C(=N/O)C(=O)Nc1ccccc1`: the activation is 5.39%.

On to `Cc1cccc(C(CC(=O)NCC2(c3ccccc3)CCCC2)c2ccccc2)c1O` (stereo unspecified), for which the activation is 2.41%.

Regarding `CCCn1c2ccccc2c2cnn(CC(=O)NCCCN3CCCCC3CC)c(=O)c21` (stereo unspecified), the activation is 2.1% and -0.646%.

For `Cn1c(=O)c2c(SCC(=O)N3CCc4ccccc43)nc(-c3ccc(Cl)cc3)nc2n(C)c1=O`, the activation is 0.75%.

In the case of `COc1ccc(C(=O)NNC(=S)NC(=O)c2ccccc2)cc1`, the activation is 84.2% (active).

As for `Cn1nnnc1SCCCNCc1cccc(OCc2ccc(Cl)cc2)c1`, the activation is 74.4% (active).

For the compound `O=C(Cn1cnc2c(oc3ccccc32)c1=O)Nc1ccc(OC(F)(F)F)cc1`, the activation is 26.6%.

Regarding `CCOc1cccc2c1N[C@@H](c1ccc(C(=O)O)cc1)[C@H]1CC=C[C@@H]21`, the activation is 7.61%.

With `CCc1cc2c(-c3ccccc3)cc(=O)oc2c2c1OCN(Cc1ccc(C)cc1)C2`, the activation is 10.6%.

`O=C(O)CCC(=O)Nc1ccc(N2CCOCC2)cc1`: the activation is 4.21%.

Regarding `O=C(CSc1ccc([N+](=O)[O-])cn1)Nc1ccc(N2CCOCC2)cc1`, the activation is 0.916%.

Regarding `C/C(=N\NC(=O)CNC(=O)C(c1ccccc1)c1ccccc1)c1ccc(C)cc1`, the activation is 0.588%.

On to `O=C(Nc1ccccc1)N1CCC(C(=O)N2CCN(Cc3ccccc3)CC2)CC1`, for which the activation was 0.0463%.

On to `CCc1nc2c(cnn2-c2ccc(C)cc2)c(=O)n1-c1ccc(C)cc1`, for which the activation is 5.84%.

As for `O=C(NCCCN1CCN(c2ccc(F)cc2)CC1)Nc1ccc([N+](=O)[O-])cc1`, the activation is 32.8% (active).

In the case of `COc1ccc(C(=O)NC(=S)NNC(=O)c2c(-c3ccccc3)noc2C)cc1`, the activation was 86.2% (active).

In the case of `CCCS(=O)(=O)c1c(Nc2ccccc2C)sc(C(=O)c2ccccc2)c1N`, the activation is 32.6% (active).

For `CC(=O)c1ccc(OCC(O)CN2CCN(S(=O)(=O)c3cccc(Br)c3)CC2)cc1` (stereo unspecified), the activation was 0.785%.

Turning to `CC(C)c1ccccc1OCC(O)CN(CC(O)COc1cccc2ccccc12)C(C)C` (stereo unspecified), the activation is 6.15%.

`Cc1ccccc1Nc1c(-c2ccccc2)nc2ncccn12`: the activation is -0.718%.

For `CCOC(=O)c1ccc(CN(Cc2ccccc2)S(=O)(=O)c2ccc(Cl)cc2)cc1`, the activation is 18.5%.

With `Nc1ccccc1Sc1cc(Cl)nnc1Cl`, the activation was 0.62%.

With `N=c1n(CCc2ccccc2)c2ccccc2n1Cc1ccccc1F`, the activation is 100% (active).

Regarding `CCOCCCNC(=O)c1cn(CC)c2ccc(S(=O)(=O)N3CCc4ccccc4C3)cc2c1=O`, the activation is 0.286%.

With `CSc1ccc(C2c3c(oc4ccccc4c3=O)C(=O)N2CCCN2CCOCC2)cc1` (stereo unspecified), the activation was -1.33%.

As for `CCOC(=O)c1cc2c(=O)n3ccccc3nc2n(Cc2ccco2)c1=NC(=O)c1ccc(F)cc1`, the activation is -0.478%.

Take `CN(C)CCCn1c(SCc2ccc(Cl)cc2)nnc1-c1ccncc1`: the activation is 0.237%.

In the case of `CCc1ccc(NC(=O)CN2CCC(C(=O)c3ccc(OC)cc3)CC2)cc1`, the activation is 2.75%.

For `CCn1cc(C(=O)OCC(=O)Nc2cc(C)cc(C)c2)c(=O)c2ccc(C)nc21`, the activation is -2.27%.

`COc1ccccc1Cc1nc2ccccc2nc1SCC(=O)N1CCCc2ccccc21`: the activation was 0.349%.

Regarding `CCCCCCCCCCOC(=O)Cn1c(COc2cccc(OC)c2)[n+](C)c2ccccc21`, the activation is 116% (active).

For the compound `COC1=C/C(=C/c2c(N)n3nc(CC(=O)N4CCOCC4)sc3nc2=O)C=CC1=O`, the activation was 8.23%.

As for `OCCn1c(-c2ccccc2)csc1=Nc1ccccc1`, the activation is 0.78%.

As for `Cc1csc2nc(COC(=O)c3ccccc3NC(=O)c3ccccc3Cl)cc(=O)n12`, the activation is 3.01%.

As for `O=S(=O)(c1ccc(Cl)cc1)c1nnn2c1nc(NC1CCCC1)c1sccc12`, the activation is -0.225%.

Turning to `COc1ccc(NC(=O)Cn2c(=O)cc(C)c3c(C)nn(-c4cccc(Cl)c4C)c32)cc1OC`, the activation is 0.131%.

Turning to `CCCCCCn1nnc2sc(-c3ccccc3)cc2c1=O`, the activation was 2.52%.
